Reference: PubChem BioAssay
Unmarked numbers belong to inactive results. The rule behind the calls is not given here.

Each compound was assayed against Pantothenate synthetase (Mycobacterium tuberculosis (strain ATCC 25618 / H37Rv)) (UniProt P9WIL5) (assay: Coupled enzyme confirmation of inhibitors against recombinant Mtb PanC (AID 375;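 note: 0% = full reaction with vehicle and 100% = no enzyme background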)). Settings: coupled enzyme assay; at 10 µM, stronger effect = higher value.
Pantothenate synthetase (Mycobacterium tuberculosis (strain ATCC 25618 / H37Rv)), sequence (P9WIL5 whole entry, looked up): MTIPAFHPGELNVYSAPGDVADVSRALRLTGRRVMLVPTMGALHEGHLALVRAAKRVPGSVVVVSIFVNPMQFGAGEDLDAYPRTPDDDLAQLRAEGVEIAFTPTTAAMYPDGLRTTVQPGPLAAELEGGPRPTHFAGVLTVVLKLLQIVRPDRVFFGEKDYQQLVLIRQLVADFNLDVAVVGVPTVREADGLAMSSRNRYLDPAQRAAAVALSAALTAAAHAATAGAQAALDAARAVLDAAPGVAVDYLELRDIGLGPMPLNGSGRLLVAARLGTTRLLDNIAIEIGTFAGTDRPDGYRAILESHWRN

**Q.** For `O=C(NCCN1CCOCC1)c1ccc2c(c1)N(Cc1ccccc1F)C(=O)CS2`, which inhibition is on record?
**A.** 0%

**Q.** With `CCSc1nc(N)c(C#N)c(-c2ccccc2Cl)c1C#N` as the compound, how does the inhibition read?
**A.** 6%

**Q.** How did the inhibition turn out when `N#Cc1cc2c(nc1SCC(=O)N1CCCCC1)CCCC2` was run?
**A.** 0%

**Q.** How did the inhibition turn out when `Cc1cc(-c2ccccc2)c(C#N)c(N)n1` was run?
**A.** 1%

**Q.** Which inhibition does the source give for `CCOC(=O)N1CCC(NC(=O)C2CCN(S(=O)(=O)c3cccc4cccnc34)CC2)CC1` here?
**A.** 0%

**Q.** For `O=S(=O)(NC1CCCC1)c1ccc(S(=O)(=O)N2CCc3ccccc32)cc1`, which inhibition is on record?
**A.** 0%

**Q.** `COC(=O)Cc1cc(=O)[nH]c(Nc2nc3ccccc3o2)n1` was tested. Which inhibition did it give?
**A.** 0%

**Q.** `COC(=O)c1oc2ccc(OC)cc2c1N` was tested. Which inhibition did it give?
**A.** 5%

**Q.** With `Cc1cc(C)c2c(=O)n(CC(=O)N3CCC(Cc4ccccc4)CC3)sc2n1` as the compound, how does the inhibition read?
**A.** 0%

**Q.** How did the inhibition turn out when `CCOC(=O)N1CCN(c2nc(-c3ccc(Cl)cc3)cs2)CC1` was run?
**A.** 0%

**Q.** With `CC(C)Cc1nc(N2CCN(C(=O)c3ccco3)CC2)c(C#N)c2c1CCC2` as the compound, how does the inhibition read?
**A.** 5%

**Q.** `Nn1cc(-c2ccccc2)nc1SCC(=O)N1CCN(S(=O)(=O)c2ccccc2)CC1` was tested. Which inhibition did it give?
**A.** 0%

**Q.** With `CCCn1c(C)nc2c(c1=O)c1nc3ccccc3nc1n2CCc1ccccc1` as the compound, how does the inhibition read?
**A.** 4%

**Q.** With `CC(=O)N(C)C1(c2nnnn2CCOC(=O)Nc2cccc3ccccc23)CCCC1` as the compound, how does the inhibition read?
**A.** 0%

**Q.** With `COC(=O)C1=C(C)OC(N)=C(C#N)C1c1c(C)nn(-c2ccccc2)c1Cl` (stereo not given) as the compound, how does the inhibition read?
**A.** 0%

**Q.** For `COc1ccccc1OCc1ccc(C(=O)OCC2CCCO2)o1` (stereo not given), which inhibition is on record?
**A.** 0%

**Q.** Which inhibition does the source give for `COc1cccc(NC(=O)CC2SC(=Nc3ccccc3)NC2=O)c1` (stereo not given) here?
**A.** 0%

**Q.** Which inhibition does the source give for `COc1ccc(N(CC(=O)NC2CCCC2)C(=O)Cn2nnc(-c3ccc(C)cc3)n2)cc1` here?
**A.** 0%

**Q.** How did the inhibition turn out when `O=C(CCc1nc2ccccc2[nH]1)Nc1ccc2c(c1)OCO2` was run?
**A.** 0%

**Q.** Which inhibition does the source give for `COc1ccc(Br)cc1S(=O)(=O)N1CCOCC1` here?
**A.** 0%

**Q.** With `COc1ccccc1NC(=O)N1c2ccc(F)cc2CCC1C` (stereo not given) as the compound, how does the inhibition read?
**A.** 8%

**Q.** `O=C(O)CCc1ccc(-c2ccc(Br)cc2)n1CC(=O)O` was tested. Which inhibition did it give?
**A.** 0%

**Q.** Which inhibition does the source give for `CCCCNS(=O)(=O)c1ccc(OC)c2ncccc12` here?
**A.** 3%

**Q.** With `CCC(=O)N1CCc2cc(Br)cc(S(=O)(=O)CCC(=O)NCC3CCCO3)c21` (stereo not given) as the compound, how does the inhibition read?
**A.** 0%

**Q.** How did the inhibition turn out when `COc1ccc(C(=O)Nc2ccc(Cl)c(Cl)c2)c(OC)n1` was run?
**A.** 0%

**Q.** Which inhibition does the source give for `CCn1cc(S(=O)(=O)CC(=O)Nc2ccc(OC)cc2)c2ccccc21` here?
**A.** 1%

**Q.** For `Cc1noc(C)c1S(=O)(=O)Nc1c(C)n(C)n(-c2ccccc2)c1=O`, which inhibition is on record?
**A.** 5%

**Q.** Which inhibition does the source give for `N#C/C(=C(/O)CN1CCOCC1)c1nc2ccccc2s1` here?
**A.** 0%

**Q.** Which inhibition does the source give for `CN(C(=O)c1ccc(S(=O)(=O)NC2CCCC2)cc1)C1CCCCC1` here?
**A.** 5%

**Q.** With `CCOC(=O)c1c(-c2ccc(C)o2)csc1NC(=O)COC(=O)c1cccs1` as the compound, how does the inhibition read?
**A.** 5%

**Q.** `CCOC(=O)c1cc2c(=O)n3ccccc3nc2n(Cc2ccccc2)c1=N` was tested. Which inhibition did it give?
**A.** 0%

**Q.** With `Cc1c(NC2=NC3(CCCCC3)Cc3ccccc32)c(=O)n(-c2ccccc2)n1C` as the compound, how does the inhibition read?
**A.** 2%

**Q.** With `Cc1nnc(SCC(=O)Nc2ccc3c4c(cccc24)CC3)n1C` as the compound, how does the inhibition read?
**A.** 0%

**Q.** For `Cc1c(N(C)C)nc2ccccc2c1N`, which inhibition is on record?
**A.** 0%

**Q.** `Cc1ccccc1NC(=O)C1CCCN(S(=O)(=O)c2cccc3cccnc23)C1` (stereo not given) was tested. Which inhibition did it give?
**A.** 0%

**Q.** With `O=C1CC(c2ccc(F)c(Br)c2)C2=C(CCCC2=O)N1` (stereo not given) as the compound, how does the inhibition read?
**A.** 5%

**Q.** Which inhibition does the source give for `Cc1ccc(OCC2Cn3c(nc4c3c(=O)n(C)c(=O)n4C)O2)cc1` (stereo not given) here?
**A.** 0%

**Q.** Which inhibition does the source give for `CCOc1cccc(OCCOCCN2CCCC2)c1` here?
**A.** 8%

**Q.** For `COc1cc(OC)cc(C(=O)NCc2n[nH]c(=S)n2-c2ccccc2OC)c1`, which inhibition is on record?
**A.** 0%

**Q.** With `O=P1(O)C=C(c2ccccc2)NC(c2ccccc2)=C1` as the compound, how does the inhibition read?
**A.** 0%
